# Reference: PubChem BioAssay (NCATS)
# Inconclusive results are not listed. Where a call stands in place of a potency, no number is given. The source made the active and inactive calls. The call rests on the fitted dose curve; in most records, active means well fitted cell-killing curve with a large enough effect; inconclusive means small, poorly fitted or top-dose-only effect, or effect the other way; inactive means no such curve, though single readings can be large or run the other way.
# Assay: Quantitative High-Throughput drug screen in 47 multiple myeloma cell lines against the NCATS MIPE library collection: EJM_DSMZ cell viability assay (AID 1918926; further: nearly all actives have a fitted effect of over 30% in size)
# Conditions: EJM myeloma cell viability, CellTiter-Glo ATP, 48 h; series mostly up to 45.8 µM
# Outline: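 CellTiter-Glo ATP luminescence gave viability after 48 h compound treatment at 37C of 500 multiple myeloma cells per well. Normalisation used DMSO-only wells as 100% and media-only wells as 0% viability; primary qHTS of approved and investigational drugs.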
# Potency means the concentration at half of the fitted maximal effect.
row,Structure (SMILES),Potency
1,O=C1CCC[C@@H]2[C@H]3CCCN4CCC[C@@H](CN12)[C@@H]34,inactive
2,CN[C@@H]1Cc2cccc3[nH]c(=O)n(c23)C1,inactive
3,CC=C(C)C(=O)O[C@H]1C(C)=C2[C@@H]3OC(=O)[C@@](C)(O)[C@@]3(O)[C@@H](OC(=O)CCC)C[C@](C)(OC(C)=O)[C@@H]2[C@@H]1OC(=O)CCCCCCC,0.0372 µM (active)
4,CC1=NN=C(c2ccc(N)cc2)c2cc3c(cc2C1)OCO3,inactive
5,C[C@]12CC[C@H]3[C@@H](CCC4=CC(=O)CC[C@@]43C)[C@H]1CC[C@H]2OC(=O)CCC1CCCC1,16.6 µM (active)
6,O=[N+]([O-])c1ncc[nH]1,inactive
7,O=C(NCC1CCOCC1)c1cnc(Nc2ccc(Cl)cc2Cl)nc1C(F)(F)F,inactive
8,CC(O)=C(C#N)C(=O)Nc1cc(Br)ccc1Br,7.43 µM (active)
9,CC(C)[C@H]1C(=O)N[C@H](CO)Cc2c[nH]c3cccc(c23)N1C,inactive
10,CC(C)(C)c1cc(C=C(C#N)C#N)cc(Br)c1O,23.5 µM (active)
11,O=C(Oc1ccc([N+](=O)[O-])cc1)N1CCN(Cc2cccc(Oc3ccccc3)c2)CC1,inactive
12,O=C(Oc1ccc([N+](=O)[O-])cc1)N1CCC(C(O)(c2ccc3c(c2)OCO3)c2ccc3c(c2)OCO3)CC1,inactive
